Screening data (PubChem BioAssay)
UHRF1 binding: blocks human UHRF1 binding to methylated DNA; Q96T88; UHRF1 binding to methylated oligo, TR-FRET; inhibition, % at 4.4 µM; hit rate 0.75% among 370,000; in the data active means inhibition above about 21%;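 further: UHRF1 SRA domain binding a hemimethylated CpG hairpin DNA probe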
KLK7 zymogen act: activators of human kallikrein-7 zymogen; purified proKLK7, EDANS-DABCYL substrate fluorescence; 100% is mature enzyme control, 0% vehicle; activation, % at 7 µM; hit rate 0.9% among 370,000; AID 652039;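 active means activation above the mean of all tested compounds plus 3 SD, computed per campaign excluding outliers beyond control limits, cut at about 13% in these data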
Target sequence (P49862 whole entry, looked up): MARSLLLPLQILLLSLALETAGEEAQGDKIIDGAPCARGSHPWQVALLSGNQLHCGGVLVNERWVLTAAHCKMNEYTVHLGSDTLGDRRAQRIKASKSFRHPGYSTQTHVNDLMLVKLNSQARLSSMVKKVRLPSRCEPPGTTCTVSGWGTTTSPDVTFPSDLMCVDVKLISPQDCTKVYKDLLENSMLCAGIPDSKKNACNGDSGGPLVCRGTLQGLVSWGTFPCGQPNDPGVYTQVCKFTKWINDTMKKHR
Neddyl block: blocks human cullin neddylation; P61081+Q13564; calls only at 25 µM; hit rate 0.58% among 360,000; TR-FRET cullin neddylation, biochemical; AID 651699; in the data active means inhibition above about 36%
MBD2 inh: MBD2-methylated oligo binding inhibition; Q9UBB5; TR-FRET, MBD2 binding to methylated oligonucleotide; inhibition, % at 4.4 µM; hit rate 0.31% among 370,000; AID 686964; in the data active means inhibition above about 13%
Target sequence (Q9UBB5 whole entry, looked up): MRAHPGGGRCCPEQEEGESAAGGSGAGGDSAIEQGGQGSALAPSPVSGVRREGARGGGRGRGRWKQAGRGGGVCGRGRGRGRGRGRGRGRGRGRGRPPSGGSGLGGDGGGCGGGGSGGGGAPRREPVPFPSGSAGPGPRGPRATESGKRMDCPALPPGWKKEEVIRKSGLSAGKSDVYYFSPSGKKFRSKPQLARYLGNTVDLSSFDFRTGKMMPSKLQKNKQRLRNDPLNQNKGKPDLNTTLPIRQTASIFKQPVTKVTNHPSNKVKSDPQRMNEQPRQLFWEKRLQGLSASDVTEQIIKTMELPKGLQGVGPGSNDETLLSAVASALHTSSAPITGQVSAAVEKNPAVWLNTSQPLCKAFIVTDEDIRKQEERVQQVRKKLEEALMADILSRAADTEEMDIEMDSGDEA
LEDGF integ inh: blocks HIV-1 LEDGF/p75-dependent DNA integration. hit rate 0.64% among 370,000. inhibition, % at 3.7 µM. TR-FRET IN-LEDGF/p75 DNA integration, Eu/Cy5. AID 743269;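 active means inhibition above the screen-wide mean plus 3 SD, cut at about 13% in these data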;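 further: signal is the Cy5 over europium emission ratio at 671 and 618 nm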
Rin1 Abl inh: inhibitors of human Rin1-Abl protein interaction; hit rate 0.4% among 360,000; TR-FRET Rin1/Abl binding, biochemical; P00519+Q13671; inhibition, % at 7.35 µM; AID 588664; in the data active means inhibition above about 5%, passing the limit was not always enough
IN multimer up: HIV-1 integrase multimerization activation, counter-screen; TR-FRET HIV-1 integrase multimerization, biochemical; activation, % at 7.7 µM; hit rate 17% among 2,000; shares compounds with LEDGF integ inh; in the data active means activation above about 8.9%
TR-FRET interf: optically interferes with TR-FRET readout in LEDGF counter-screen; shares compounds with LEDGF integ inh; TR-FRET optical interference counterscreen, HIV-1 IN multimerization; inhibition, % at 7.7 µM; 2,000 tested, under 10 active; AID 1053135;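 active means inhibition above the mean over all tested compounds plus 3 SD, which no compound reached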
LEDGF integ conf: confirmation of HIV-1 LEDGF/p75-dependent integration inhibitors; shares compounds with LEDGF integ inh; TR-FRET LEDGF/p75-dependent HIV-1 integration, biochemical; inhibition, % at 3.7 µM; hit rate 36% among 2,000; AID 1053136; in the data active means inhibition above about 14%
Large screens that a line does not name were inactive (follow-up assays come after a bar, where shown). Only some compounds are listed: those with a hit (about 3.1% of all), similar ones and a draw of the others.

Cc1cc(Br)ccc1S(=O)(=O)n1ccnc1C	none
CN(C(=S)Nc1cccnc1)c1ccc(O)cc1	LEDGF integ inh 29 | IN multimer up inactive | TR-FRET interf inactive | LEDGF integ conf inactive
Oc1cc(NCCc2cccnc2)cc2cccnc12	LEDGF integ inh 18 | IN multimer up inactive | TR-FRET interf inactive | LEDGF integ conf 21
COC(=O)C1=NNC2C(=O)N(c3ccc(C)cc3)C(=O)C12 (configuration not stated)	none
O=C(c1ccc2c(c1)N(Cc1ccccc1F)C(=O)c1ccccc1S2)N1CCOCC1	LEDGF integ inh 30 (no result: Neddyl block, Rin1 Abl inh) | IN multimer up inactive | TR-FRET interf inactive | LEDGF integ conf inactive
CCCOC(=O)CC1C(=O)NCCN1C(=O)OC(C)(C)C (configuration not stated)	none
O=C(c1cn(-c2ccccc2)nc1-c1ccncc1)n1nnc2ccccc21	LEDGF integ inh 16 | IN multimer up inactive | TR-FRET interf inactive | LEDGF integ conf inactive
CCOc1ccc(NC(=O)CN(C)c2ccc(S(=O)(=O)N3CCOCC3)cn2)cc1OCC	UHRF1 binding 41.3, LEDGF integ inh 15.3 | IN multimer up inactive | TR-FRET interf inactive | LEDGF integ conf inactive
O=C(c1ccccc1)N1CCN(C2CCCCC2)CC1	none
Cc1ccc(N(CC(=O)Nc2ccc(-c3nc4ccc(C)cc4s3)cc2)S(C)(=O)=O)cc1	none (not shown: Neddyl block)
Cc1ccccc1-c1cc2c(c3c1ccn3C)C1CCC2O1 (configuration not stated)	none
COc1ccc(N2CCN(C(=O)Cc3ccc(S(=O)(=O)N4CCOCC4)s3)CC2)cc1	none
Cc1ccccc1-c1cc2c(nn1)-c1ccccc1C2=O	LEDGF integ inh 61 | IN multimer up inactive | TR-FRET interf inactive | LEDGF integ conf 40
O=[N+]([O-])c1ccc(NN=Cc2cccc(O)c2)nc1	none
COc1ccc(C(=O)CSc2nnc(-c3ccco3)c(-c3ccco3)n2)cc1	LEDGF integ inh 15 | IN multimer up 13 | TR-FRET interf inactive | LEDGF integ conf 41
Nn1c(SCC(=O)N2CCCCCC2)nnc1-c1ccncc1	LEDGF integ inh 26 | IN multimer up inactive | TR-FRET interf inactive | LEDGF integ conf inactive
Cc1ccc(-n2nc3c(c2NC(=O)c2ccc(Br)o2)CSC3)c(C)c1	LEDGF integ inh 15 | IN multimer up inactive | TR-FRET interf inactive | LEDGF integ conf 49
CC(C)N(C(=O)NC(=O)Nc1ccccn1)S(C)(=O)=O	none
CC(=O)/C(=N/Nc1ccccc1C)N1CCOCC1	none
COC(=O)CSc1nnnn1-c1cccc2ccccc12	LEDGF integ inh 23 | IN multimer up inactive | TR-FRET interf inactive | LEDGF integ conf inactive
COc1cc(NC(=S)NCc2cccnc2)c(OC)cc1Cl	LEDGF integ inh 80 | IN multimer up inactive | TR-FRET interf inactive | LEDGF integ conf inactive
Cn1c(=O)c2nc3ccccc3nc2n(C)c1=O	none
O=C(Nc1nc(-c2ccco2)c(-c2ccco2)s1)C1CC(=O)N(c2ccc3c(c2)OCCO3)C1 (configuration not stated)	LEDGF integ inh 19 | IN multimer up 13 | TR-FRET interf inactive | LEDGF integ conf 42
COc1ccc(S(=O)(=O)Nc2ccc(F)c(F)c2)cc1Cl	LEDGF integ inh 35 | IN multimer up inactive | TR-FRET interf inactive | LEDGF integ conf inactive
CN1CCN(Cc2cc(=O)oc3cc4c(cc23)CCC4)CC1	none
Cc1ccnc(NC(=S)NC(=O)/C=C/c2ccco2)c1	LEDGF integ inh 16 | IN multimer up inactive | TR-FRET interf inactive | LEDGF integ conf inactive
O=C(N=C1SC2CS(=O)(=O)CC2N1c1c(Cl)cccc1Cl)C1CC1 (configuration not stated)	none
O=c1c2ccccc2nc2ccc(N3CCOCC3)nn12	none
COc1ccc(CCNC(=O)Cn2c(=O)oc3cc(Cl)ccc32)cc1OC	LEDGF integ inh 34 | IN multimer up inactive | TR-FRET interf inactive | LEDGF integ conf inactive
Cc1cc(/C=C(\C#N)C(=O)NC2CCCCCC2)c(C)[nH]1	none
CC1=C(C#N)C(c2ccccc2O)C(C#N)=C(C)N1	none
CC[C@]12c3[nH]c4cc(CCC(=O)N(C)C)ccc4c3CCN1C(=O)[C@@H](CC(=O)NCc1ccc(OC)c(OC)c1)C[C@@H]2C(=O)N1CCN(C(=O)c2ccco2)CC1	none
O=C(Nc1ccccc1Cl)C1CC(=O)N(c2ccccc2)C1 (configuration not stated)	none
O=C1C(Nc2ccccc2)=CC(c2ccc(O)cc2)N1c1ccccc1 (configuration not stated)	none
CCc1ccc(OC(=O)/C=C/c2ccco2)cc1	LEDGF integ inh 14.6 | IN multimer up inactive | TR-FRET interf inactive | LEDGF integ conf inactive
C=CCN1C=CC(=O)[C@@H](OC(=O)Nc2ccc(Br)cc2)[C@H]1c1ccccc1Br	none
COc1ccccc1N1CC(C(=O)OCC(=O)Nc2c(C)cccc2C)CC1=O (configuration not stated)	none
CC(NC(=O)CN(C)Cc1ccc(Br)cc1)c1ccccc1 (configuration not stated)	none
CN(C)c1ccc(C=Nc2ccc(N(C)C)cc2)cc1	LEDGF integ inh 34.6 | IN multimer up inactive | TR-FRET interf inactive | LEDGF integ conf inactive
Cc1cc2c(NC(=O)Nc3ccc(C(F)(F)F)cc3)cccc2nn1	LEDGF integ inh 30 | IN multimer up inactive | TR-FRET interf inactive | LEDGF integ conf inactive
O=C(CSc1ccccc1)Nc1cccc(NC(=O)c2ccco2)c1	LEDGF integ inh 16 | IN multimer up inactive | TR-FRET interf inactive | LEDGF integ conf inactive
COC(=O)c1cc(C)nc2c1C(=O)C(=O)C=C2N1CCOCC1	LEDGF integ inh 38 | IN multimer up inactive | TR-FRET interf inactive | LEDGF integ conf 78
N#CC1=C(N)Oc2cc(N)ccc2C1c1cccc(F)c1 (configuration not stated)	LEDGF integ inh 15 | IN multimer up inactive | TR-FRET interf inactive | LEDGF integ conf inactive
O=C(CSc1nnc(-c2ccco2)c(-c2ccco2)n1)Nc1ccccc1	UHRF1 binding 41, LEDGF integ inh 38 | IN multimer up inactive | TR-FRET interf inactive | LEDGF integ conf 55
Cc1cccn2c(=O)c3cc(C(=O)NC4CCCCCC4)sc3nc12	none (not shown: Neddyl block)
O=C(CCn1nc(-c2ccccc2)ccc1=O)N1CCN(c2ccccn2)CC1	none
O=S1(=O)C=CCN1Cc1cn(Cc2cccc(C(F)(F)F)c2)nn1	none (no result: Neddyl block, Rin1 Abl inh)
